Laboratory results as given in PubChem BioAssay (EPA / NIEHS).
Inconclusive results are not listed. Active and inactive are the calls of the source. Rule for the calls, unless noted: active = hit-call score of the fitted dose curve at least 0.9, where 1 is the maximum; inactive = score below 0.9.

Assays:
[1] = CCTE_Mundy_HCI_Cortical_NOG_NeuriteCount: CCTE's Neurite Outgrowth Assay in rat cortical cells for Neurite Count, Mundy Lab (AID 2284212);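 note: cells fixed about two days after chemical exposure began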
In short: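 Neurite number per cell from high-content imaging of betaIII-tubulin immunostaining, with Hoechst nuclear counterstain.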

[2] = CCTE_Mundy_HCI_Cortical_NOG_NeuriteLength: CCTE's Neurite Outgrowth Assay in rat cortical cells for Neurite Length, Mundy Lab (AID 2284213)
In short: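 Neurite length was read by high-content imaging of βIII-tubulin-labelled neurites in rat primary cortical cultures. Activity was fitted relative to DMSO.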

[3] = CCTE_Mundy_HCI_Cortical_Synap_Neur_Matur_NeuriteLength: CCTE's Synaptogenesis and Neurite Maturation Assay in rat cortical cells for Neurite Length, Mundy Lab (AID 2284214)
In short: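 Rat primary cortical cultures, AraC added DIV 5, dosed DIV 7 through DIV 12 […]. Fixed, MAP2/synaptophysin immunostained with Hoechst; neurite length by high-content imaging, fitted in positive direction versus DMSO.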

[4] = CCTE_Mundy_HCI_Cortical_Synap_Neur_Matur_NeuriteSpotCountPerNeuron: CCTE's Synaptogenesis and Neurite Maturation Assay in rat cortical cells for Neurite Spot Count per Neuron Count, Mundy Lab (AID 2284215)
In short: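 Rat primary cortical cells received AraC at DIV 5, then chemicals with a media change at DIV 7, and were fixed at DIV 12. Synaptophysin puncta on MAP2-stained neurites per neuron were counted by high-content imaging, fitted relative to DMSO.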

[5] = CCTE_Mundy_HCI_Cortical_Synap_Neur_Matur_SynapseCount: CCTE's Synaptogenesis and Neurite Maturation Assay in rat cortical cells for Synapse Count, Mundy Lab (AID 2284218)
In short: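 Rat primary cortical cultures, AraC at DIV 5, chemical dosing DIV 7 to DIV 12 (288.33 h). Fixed cells stained for MAP2, synaptophysin and Hoechst; synapses per neuron counted by high-content imaging, loss of signal versus DMSO.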

[6] = CCTE_Mundy_HCI_Cortical_Synap_Neur_Matur_NeuriteCount: CCTE's Synaptogenesis and Neurite Maturation Assay in rat cortical cells for Neurite Count, Mundy Lab (AID 2284222);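 note: exposure from day 7 to day 12 in vitro with readout at day 12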
In short: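 Rat primary cortical cells; AraC added at DIV 5, chemicals dosed with media change at DIV 7 through DIV 12. MAP2/synaptophysin/Hoechst immunostaining, high-content imaging of neurite number; fitted relative to DMSO.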

[7] = CCTE_Mundy_HCI_Cortical_Synap_Neur_Matur_CellBodySpotCount: CCTE's Synaptogenesis and Neurite Maturation Assay in rat cortical cells for Cell Body Spot Count, Mundy Lab (AID 2284223)
In short: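 Rat primary cortical cultures received AraC at DIV 5 to arrest glia, were dosed with chemical at DIV 7 with media change, and were fixed at DIV 12 (288.33 h). Synaptophysin puncta on MAP2-positive cell bodies per neuron were counted by high-content imaging versus DMSO.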

[8] = CCTE_Mundy_HCI_Cortical_NOG_NeuronCount: CCTE's Neurite Outgrowth Assay in rat cortical cells for Neuron Count, Mundy Lab (AID 2284236; active = hit-call score of the fitted dose curve at least 0.9, where 1 is the maximum;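 note: neurons counted by imaging betaIII-tubulin and Hoechst stained cortical cells; cells exposed to compound for about 48 hours before fixation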)
In short: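 Read-out: neuron number by high-content imaging of betaIII-tubulin (Alexa Fluor-488) and Hoechst-labelled rat primary cortical cells.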

[9] = CCTE_Mundy_HCI_Cortical_NOG_BPCount: CCTE's Neurite Outgrowth Assay in rat cortical cells for Branch Point Count, Mundy Lab (AID 2284237)
In short: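 Measured 50.33 h after dosing, this morphology endpoint uses rat primary cortical cultures labelled for betaIII-tubulin. Branch points are quantified by high-content imaging, with DMSO as negative control and baseline.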

[10] = CCTE_Mundy_HCI_hNP1_Casp3_7: CCTE's Caspase-Glo 3/7 Assay in human neuroprogenitor cells for Apoptosis, Mundy Lab (AID 2284240)
In short: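 Luminescent caspase-3/7 readout, 26.5 h post-dose, in human neural progenitor cells from WA09 embryonic stem cells. Cells grew 40–44 h at 37 °C, 5% CO2 before chemical addition. Activity analysed as signal increase over DMSO baseline.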

[11] = CCTE_Mundy_HCI_hNP1_CellTiter: CCTE's Cell Titer-Glo 2 Assay in human neuroprogenitor cells for Viability, Mundy Lab (AID 2284241; active = hit-call score of the fitted dose curve at least 0.9, where 1 is the maximum)
In short: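 Viability read as luminescent ATP content (CellTiter-Glo, 30 min room temperature) twenty-four hours after dosing, relative to DMSO. Cells: WA09-derived hNP1 neuroprogenitors on poly-L-ornithine/laminin, plated 40 to 44 hours before chemical.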

[12] = IUF_NPC2c_oligodendrocyte_migration_120hr: Leibniz Research Institute for Environmental Medicine (IUF) 120-hour Neural Progenitor Cell Migration Assay for Oligodendrocyte Migration (NPC2c) (AID 2284297);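 note: O4-positive oligodendrocyte migration distance divided by radial glia migration distance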
In short: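 Human fetal cortex-derived neural progenitor spheres (0.3 mm) were plated on poly-D-lysine/laminin in N2 differentiation medium and exposed to 7 concentrations for 120 h, with half-medium renewal at day 3. Oligodendrocyte migration distance was normalized to radial glia migration, relative to DMSO.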

[13] = IUF_NPC2a_radial_glia_migration_120hr: Leibniz Research Institute for Environmental Medicine (IUF) 120-hour Neural Progenitor Cell Migration Assay for Radial Glia Migration (NPC2a) (AID 2284298)
In short: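 Single 0.3 mm primary human fetal-cortex (GW 16-19) NPC spheres were plated on poly-D-lysine/laminin in N2 differentiation medium and exposed from day 0 for 120 h, half-medium refreshed day 3. Migration distance came from Hoechst nuclei-density imaging, relative to DMSO.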

[14] = IUF_NPC2a_radial_glia_migration_72hr: Leibniz Research Institute for Environmental Medicine (IUF) 72-hour Neural Progenitor Cell Migration Assay for Radial Glia Migration (NPC2a) (AID 2284299)
In short: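 Human fetal neural progenitor spheres (0.3 mm) plated on poly-D-lysine/laminin in N2 differentiation medium and exposed from day 0 at 7 concentrations; radial glia migration distance from sphere edge measured at 72 h on brightfield images, mean of four directions, vs DMSO.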

[15] = IUF_NPC2b_neuronal_migration_120hr: Leibniz Research Institute for Environmental Medicine (IUF) 120-hour Neural Progenitor Cell Migration Assay for Neuron Migration (NPC2b) (AID 2284300)
In short: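 Primary human fetal cortex neural progenitor spheres (0.3 mm) plated on poly-D-lysine/laminin in N2 differentiation medium, exposed 120 h with half-medium refresh at day 3. TUBB3-stained neuron distance from sphere core, normalized to radial glia migration, versus DMSO.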

[16] = IUF_NPC3_neuronal_differentiation_120hr: Leibniz Research Institute for Environmental Medicine (IUF) 120-hour Neuronal Differentiation Assay (NPC3) (AID 2284301)
In short: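 Human fetal (GW 16-19) neural progenitor spheres (0.3 mm) plated on poly-D-lysine/laminin in N2 differentiation medium, exposed 120 h at 37C with half-medium renewal day 3; 7 concentrations. TUBB3+ cells as % of Hoechst nuclei, CNN-identified; DMSO baseline.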

[17] = IUF_NPC4_neurite_length_120hr: Leibniz Research Institute for Environmental Medicine (IUF) 120-hour Neuronal Morphology Assay for Neurite Length (NPC4) (AID 2284302)
In short: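 Human fetal neural progenitor spheres (0.3 mm) plated on poly-D-lysine/laminin in N2 differentiation medium, exposed from day 0 for 120 h with half-medium refresh at day 3, 37C. Mean neurite length (um) of TUBB3-positive neurons from skeletonized immunostaining images; DMSO ≤0.1%.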

[18] = IUF_NPC5_oligodendrocyte_differentiation_120hr: Leibniz Research Institute for Environmental Medicine (IUF) 120-hour Oligodendrocyte Differentiation Assay (NPC5) (AID 2284304; active = hit-call score of the fitted dose curve at least 0.9, where 1 is the maximum;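 note: primary human fetal neural progenitor spheres plated to migrate and differentiate; share of O4-positive cells among Hoechst nuclei found by CNN image analysis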)
In short: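 Primary human fetal (GW 16-19) neural progenitor spheres (0.3 mm) plated on poly-D-lysine/laminin in N2 differentiation medium, exposed from day 0 for 120 h with half-medium refresh at day 3; O4-positive cells as percent of Hoechst nuclei, CNN-identified, versus DMSO.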

[19] = IUF_NPC2-5_cytotoxicity_72hr: Cytotoxicity Assessment at 72 hours in the Leibniz Research Institute for Environmental Medicine (IUF) Neural Progenitor Cell Migration and Differentiation Assay for Cytotoxicity (NPC2-5) (AID 2284306; active = hit-call score of the fitted dose curve at least 0.9, where 1 is the maximum;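 note: LDH release into supernatant measured by resorufin fluorescence marking membrane damage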)
In short: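 Human fetal primary neural progenitor spheres (0.3 mm) plated on poly-D-lysine/laminin in N2 differentiation medium, exposed from day 0 at 37C. LDH-dependent resazurin-to-resorufin fluorescence in supernatant at 72 h; 7 concentrations, DMSO at most 0.1%.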

[20] = IUF_NPC2-5_cytotoxicity_120hr: Cytotoxicity Assessment at 120 hours in the Leibniz Research Institute for Environmental Medicine (IUF) Neural Progenitor Cell Migration and Differentiation Assay (NPC2-5) (AID 2284307; active = hit-call score of the fitted dose curve at least 0.9, where 1 is the maximum)
In short: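 Human fetal neural progenitor spheres (0.3 mm, GW 16-19 cortex) were plated on poly-D-lysine/laminin in N2 differentiation medium and exposed for 120 h, with half-medium refresh at day 3. LDH release into supernatant was read by resorufin fluorescence.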

[21] = IUF_NPC2-5_cell_number_120hr: Cell Number Assessment at 120 hours in the Leibniz Research Institute for Environmental Medicine (IUF) Neural Progenitor Cell Migration and Differentiation Assay (NPC2-5) (AID 2284308);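 note: count of Hoechst-stained nuclei in migration zone around plated human neural progenitor spheres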
In short: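 Primary human fetal neural progenitor spheres (GW 16-19, 0.3 mm) plated on poly-D-lysine/laminin in N2 differentiation medium, exposed from day 0 for 120 h with half-medium refresh at day 3; Hoechst-positive nuclei counted in migration area versus DMSO control.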

[22] = IUF_NPC1_cytotoxicity_72hr: Cytotoxicity Assessment at 72 hours in the Leibniz Research Institute for Environmental Medicine (IUF) Neural Progenitor Cell Proliferation Assay (NPC1) (AID 2284332; active = hit-call score of the fitted dose curve at least 0.9, where 1 is the maximum;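 note: rising LDH signal means more cytotoxicity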)
In short: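 Human fetal neural progenitor spheres (0.3 mm) in EGF/FGF proliferation medium, 37C, exposed 72 h without renewal. LDH release in supernatant read by resorufin fluorescence; gain of signal scored relative to dynamic range.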

[23] = CCTE_Mundy_HCI_iCellGluta_NOG_NeuronCount: CCTE's Neurite Outgrowth Assay in iCellGluta cells for Neuron Count, Mundy Lab (AID 2284340; active = hit-call score of the fitted dose curve at least 0.9, where 1 is the maximum;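 note: cells fixed about 48 h after compound addition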)
In short: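 Neuron count read by automated high-content imaging of Hoechst 33342 and betaIII-tubulin/Alexa Fluor-488 labelling in human iPSC glutamatergic neurons. Activity fitted relative to DMSO.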

[24] = CCTE_Mundy_HCI_iCellGluta_NOG_NeuriteCount: CCTE's Neurite Outgrowth Assay in iCellGluta cells for Neurite Count, Mundy Lab (AID 2284342; active = hit-call score of the fitted dose curve at least 0.9, where 1 is the maximum;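 note: chemical exposure about 48 hours starting 2 hours after plating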)

Measured: outcome

C[C@@H]1CC[C@@H](C(C)(C)O)[C@H](O)C1
inactive: [1] | [2] | [3] | [4] | [5] | [6] | [7] | [8] | [9] | [10] | [11] | [12] | [13] | [14] | [15] | [16] | [17] | [18] | [19] | [20] | [21] | [22] | [23] | [24]
